Drawing on PubChem BioAssay, this text covers z-score and composite z-score for 7 compounds.

Assay [1] in a line: compound effects on lung adenocarcinoma cell viability – A549, calcein-AM fluorescence, 48 h, basal, profiling panel (AID 1162). Further: test concentration not given here. Conditions: higher = more signal.
Assay [2] is described as follows: compound effects on differentiated 3T3-L1 adipocyte viability – cell-based, 3T3-L1 adipocytes, calcein-AM fluorescence, 48 h, basal, profiling panel (AID 1163). Further: test concentration not given here. Conditions: 3T3-L1 adipocytes viability, higher = more signal.
Assay [3] can be described thus: compound effects on hepatocellular carcinoma cell viability – HepG2, calcein-AM fluorescence, 48 h, basal, profiling panel (AID 1164). Further: test concentration not given here. Conditions: higher = more signal.
Assay [4] in a line: compound effects on multiple myeloma cell viability – MM1S, calcein-AM fluorescence, 48 h, basal, profiling panel (AID 1165). Further: test concentration not given here. Conditions: higher = more signal.
Assay [5] can be described thus: calcein-AM signal in unstimulated myeloma cells – cell-based, calcein-AM fluorescence, 48 h, PK04 Diversity Set, profiling panel (AID 1166).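 Further: cells grown under basal conditions without added stimulus; test concentration not given here.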 As to conditions: RPMI8226 myeloma viability, higher = more signal.
Assay [6] in a line: JC-1 mitochondrial signal, unstimulated HepG2 cells – cell-based, JC-1 fluorescence, 24 h, 100 nL compound, profiling panel (AID 1167). Further: test concentration not given here. As to conditions: HepG2 mitochondrial potential, higher = more signal.
Assay [7] is described as follows: JC-1 mitochondrial signal, unstimulated adipocytes – cell-based, JC-1 fluorescence, 3T3-L1 adipocytes, 24 h, 100 nL compound, profiling panel (AID 1168). Further: test concentration not given here. As to conditions: JC-1 mitochondrial fluorescence, higher = more signal, called active from +8 up or from −8 down.
Assay [8] can be described thus: JC-1 mitochondrial signal, unstimulated myeloma cells – cell-based, JC-1 fluorescence, RPMI8226, 24 h, 100 nL compound, profiling panel (AID 1169). Further: test concentration not given here. Conditions: JC-1 mitochondrial potential fluorescence, higher = more signal.
Assay [9] in a line: JC-1 mitochondrial signal, unstimulated MM1S myeloma – cell-based, JC-1 fluorescence, 24 h, 100 nL compound, profiling panel (AID 1170). Further: test concentration not given here. As to conditions: MM1S mitochondrial potential, higher = more signal.
A short description of assay [10]: resazurin metabolic signal in A549 cells – cell-based, resazurin fluorescence, 24 h, PK04 Diversity Set, profiling panel (AID 1171). Further: test concentration not given here. As to conditions: A549 viability, higher = more signal, called active from +8 up or from −8 down.
Assay [11] can be described thus: resazurin metabolic signal in HepG2 cells – cell-based, resazurin fluorescence, 24 h, PK04 Diversity Set, profiling panel (AID 1172). Further: test concentration not given here. As to conditions: HepG2 viability, higher = more signal.
Assay [12] is described as follows: budding yeast growth changes without added modifier – OD600, strain BY4716, 24 h, basal condition, primary screen (AID 1173). Conditions: S. cerevisiae BY4716 growth, OD600, 24 h; higher = more signal, called active from +8 up or from −8 down.
The nature of assay [13]: viability profiling in MM1S myeloma cells – cell-based, resazurin fluorescence, basal, 24 h, PK04 Diversity Set, profiling panel (AID 1174). Further: test concentration not given here. Conditions: higher = more signal, called active from +8 up or from −8 down. For orientation: Alamar Blue is a resazurin reagent that responds to reducing activity.
Assay [14] deals with Dihydroorotate dehydrogenase (quinone), mitochondrial (Plasmodium falciparum (isolate 3D7)) (UniProt Q08210). Put plainly: inhibition of P. falciparum DHODH – biochemical, C-terminal His tag, absorbance 600 nm, primary screen (AID 1175).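 Further: recombinant parasite enzyme with a five histidine tag at its C terminus; test concentration not given here.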 Conditions: PfDHODH enzyme, DCIP absorbance 600 nm; higher = more signal, called active from +8 up or from −8 down.
A short description of assay [15]: inhibition of PAO1 biofilm formation – strain PAO1, LB-PBS medium, absorbance 600 nm, primary screen (AID 1176). Further: test concentration not given here. Conditions: P. aeruginosa PAO1 growth/biofilm, A600, 12 h; higher = more signal.
A short description of assay [16]: growth modulation of vineyard yeast isolate – strain RM11-1a, OD600, basal, 24 h, primary screen (AID 1177).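 Further: cultures grown under basal conditions with no added stressor; test concentration not given here.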 Conditions: S. cerevisiae RM11-1a growth, OD600, 24 h; higher = more signal, called active from +8 up or from −8 down.
Assay [17] is described as follows: growth of efflux-deficient E. coli DRC39 – strain DRC39, OD650, 24 h, E. coli filamentation inducers, primary screen (AID 1178).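 Further: growth measured as culture turbidity by optical density at 650 nm; test concentration not given here.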 As to conditions: E. coli DRC39 acrAB, higher = more signal, called active from +8 up or from −8 down.
Assay [18] is described as follows: growth of efflux-deficient E. coli DRC39 – strain DRC39, OD650, 48 h, E. coli filamentation inducers, primary screen (AID 1179).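 Further: screen aims at cell division blockers that make cells filament.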 Conditions: E. coli DRC39 delta-acrAB growth, higher = more signal, called active from +8 up or from −8 down.
A short description of assay [19]: viability profiling in RPMI8226 myeloma cells – cell-based, resazurin fluorescence, basal, 24 h, PK04 Diversity Set, profiling panel (AID 1180).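 Further: RPMI8826 multiple myeloma cell line at 5000 cells per well; test concentration not given here.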 Conditions: higher = more signal.
Assay [20] concerns the target E3 ubiquitin-protein ligase XIAP (Homo sapiens) (UniProt P98170). Put plainly: small molecules binding XIAP protein – biophysical, small-molecule microarray, fluorescence 635 nm, primary screen (AID 1181).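 Further: score merges 667 nm emission and signal to noise over triplicate slides.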 Conditions: higher = more signal.

Each structure is given as a SMILES string. Calls of active or inactive are those of the source. Unless noted, how the calls were made is not given here.

Sequence of Dihydroorotate dehydrogenase (quinone), mitochondrial (Plasmodium falciparum (isolate 3D7)) (Q08210 whole entry, looked up): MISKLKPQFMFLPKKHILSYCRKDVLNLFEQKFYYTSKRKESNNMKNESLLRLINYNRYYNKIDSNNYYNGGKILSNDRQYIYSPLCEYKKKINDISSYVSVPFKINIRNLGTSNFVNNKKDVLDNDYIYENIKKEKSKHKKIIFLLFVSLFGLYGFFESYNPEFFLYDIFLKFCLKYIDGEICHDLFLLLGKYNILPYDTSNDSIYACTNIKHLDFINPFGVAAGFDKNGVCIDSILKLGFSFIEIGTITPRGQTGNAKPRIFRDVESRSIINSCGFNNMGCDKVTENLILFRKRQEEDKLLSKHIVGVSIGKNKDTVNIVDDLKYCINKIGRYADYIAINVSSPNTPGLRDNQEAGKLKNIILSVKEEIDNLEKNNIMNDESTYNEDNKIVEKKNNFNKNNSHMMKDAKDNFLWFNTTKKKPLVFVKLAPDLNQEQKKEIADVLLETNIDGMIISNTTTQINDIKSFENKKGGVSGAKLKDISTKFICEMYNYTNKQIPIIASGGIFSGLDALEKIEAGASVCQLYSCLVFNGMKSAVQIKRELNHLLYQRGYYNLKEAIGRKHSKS
Sequence of E3 ubiquitin-protein ligase XIAP (Homo sapiens) (P98170 whole entry, looked up): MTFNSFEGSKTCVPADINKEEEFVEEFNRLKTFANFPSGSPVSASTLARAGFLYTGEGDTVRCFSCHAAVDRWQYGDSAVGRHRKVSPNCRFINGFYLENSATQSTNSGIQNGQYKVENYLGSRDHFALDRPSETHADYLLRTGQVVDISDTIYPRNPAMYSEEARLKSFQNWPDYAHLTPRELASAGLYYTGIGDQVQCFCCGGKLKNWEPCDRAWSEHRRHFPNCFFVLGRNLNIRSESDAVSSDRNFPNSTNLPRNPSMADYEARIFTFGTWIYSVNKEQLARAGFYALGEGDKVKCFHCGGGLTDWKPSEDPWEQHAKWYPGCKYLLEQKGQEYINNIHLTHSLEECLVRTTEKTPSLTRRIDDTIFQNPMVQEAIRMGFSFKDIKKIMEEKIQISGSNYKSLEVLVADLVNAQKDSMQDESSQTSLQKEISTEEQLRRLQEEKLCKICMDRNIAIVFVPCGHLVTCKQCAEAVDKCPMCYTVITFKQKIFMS

On to `O=C(NN=C1C[C@@H](O)[C@@H](O)[C@@H]2[C@@H]3C(=O)N(Cc4ccc5c(c4)OCO5)C(=O)[C@@H]3CC[C@@H]12)OCc1ccccc1`, for which the z-score in [1] is -0.592; in [2] it was 0.911; in assay [3], -0.423; in [4], 0.291; in assay [5], -0.531; in assay [6], 0.222. The z-score in assay [7] is 0.243 (inactive); in assay [8], 0.967; in assay [9], -1.65; in assay [10], 0.729 (inactive); in assay [11], 0.0352; in assay [12], -1.59 (inactive). Moreover, the z-score in assay [13] is 0.987 (inactive); in assay [15] it was -0.683 (inactive); in assay [16], -1.09 (inactive); in assay [17], 0.747 (inactive); in assay [18] it was -0.715 (inactive); in assay [19], -0.32. The composite z-score in assay [14] was -2.65 (inactive); in assay [20], -0.152.
Regarding `CC(CCN1CCCc2nc(C)c(C)cc21)=NO[C@H](C)c1cn([C@@H]2COC[C@H]2O)nn1`, the z-score in [1] was 0.105; in [2], -0.563; in assay [3] it was 0.243; in [4], -0.674; in [5] it was -0.0215; in assay [6] it was 0.219. Besides, the z-score is 0.707 (inactive) in assay [7]; 0.641 in [8]; -0.825 in assay [9]; -0.294 (inactive) in assay [10]; -0.537 in assay [11]; 0.593 (inactive) in assay [12]. For the same compound, the z-score in assay [13] is -0.144 (inactive); in [15] it was -0.525 (inactive); in [16], 0.836 (inactive); in assay [17], 0.973 (inactive); in assay [18], 0.741 (inactive); in assay [19], -1.6. In addition, the composite z-score in assay [14] was -0.0105 (inactive); in assay [20] it was 0.0264.
Consider `CC(CCC(=O)OC[C@H]1O[C@H](C#Cc2ccccc2)C=C[C@@H]1Oc1ccc(C)cc1)=NO[C@@H](C)c1cc(-c2c(C)cc(C)cc2C)no1`, for which the z-score was -0.355 in assay [1]; 0.777 in [2]; -0.338 in [3]; -0.0941 in [4]; -2.61 in assay [5]; 1.78 in assay [6]. Further, the z-score in assay [7] is -0.495 (inactive); in assay [8], 0.621; in assay [9], 0.114; in [10], -0.366 (inactive); in assay [11], -0.53; in assay [12] it was 0.0942 (inactive). Besides, the z-score in [13] is 0.281 (inactive); in [15], -0.798 (inactive); in [16], 0.333 (inactive); in assay [17], -0.135 (inactive); in assay [18], 0.213 (inactive); in [19], 0.838. For the same compound, the results for the composite z-score in assay [14] and in assay [20] were 1.04 (inactive) and -0.102, respectively.
As for `CCN1C(=O)[C@H]2[C@H]3[C@H](O)[C@H](O)CC(=NOC(C)CN4CCCc5nc(C)c(C)cc54)[C@@H]3CC[C@H]2C1=O` (stereo not given in full), the z-score in assay [1] is 0.355; in [2] it was -0.769; in [3], -0.283; in assay [4], -1.78; in [5] it was -0.99; in [6], 0.128. Besides, the z-score in assay [7] was -0.886 (inactive); in assay [8] it was 0.534; in [9] it was -0.902; in assay [10], -0.696 (inactive); in assay [11] it was -1.01; in [12] it was -0.0189 (inactive). Besides, the z-score in assay [13] was -2 (inactive); in [15], -0.112 (inactive); in assay [16] it was 0.49 (inactive); in [17] it was 0.836 (inactive); in assay [18], 0.583 (inactive); in [19], -2.01. Further, the values for the composite z-score in [14] and in assay [20] were 0.988 (inactive) and 0.109, respectively.
Consider `CCCNC(=O)OC[C@H]1O[C@H](CCON=C[C@@H](C)[C@H](OCc2ccccc2)C(C)C)C=C[C@@H]1Oc1ccc(OC)cc1`, for which the z-score is 0.544 in assay [1]; -0.0223 in assay [2]; 1.72 in [3]; 0.0415 in [4]; -0.0657 in assay [5]; 0.479 in [6]. The z-score in [7] was 0.024 (inactive); in assay [8], 0.499; in assay [9], -0.627; in assay [10] it was 0.743 (inactive); in [11] it was -0.208; in assay [12] it was -0.682 (inactive). For the same compound, the z-score in assay [13] was -2.5 (inactive); in assay [15] it was -0.242 (inactive); in [16], -2.27 (inactive); in [17], 0.0465 (inactive); in assay [18] it was 0.428 (inactive); in assay [19] it was -0.58. In addition, the figures for the composite z-score in assay [14] and in assay [20] were -1.78 (inactive) and -0.357, respectively.
For the compound `COC(=O)[C@H](C)NC(=O)CCC1CC(OC(=O)NCc2ccc3c(c2)OCO3)CC2(CCCC(COC(=O)NCc3ccccc3)O2)O1` (stereo not given in full), the z-score in [1] was 3.03; in [2], -0.645; in assay [3], 0.558; in assay [4], -0.147; in assay [5], 1.27; in [6] it was 1.33. Moreover, the z-score in assay [7] was 0.552 (inactive); in assay [8] it was 0.195; in assay [9], -0.882; in [10] it was 0.409 (inactive); in assay [11], 1.24; in assay [12], -0.67 (inactive). Moreover, the z-score in assay [13] is -0.731 (inactive); in assay [15], 0.38 (inactive); in [16], 0.479 (inactive); in [17], 1.03 (inactive); in [18] it was 0.32 (inactive); in [19] it was 1.11. For the same compound, the composite z-score in [14] was -0.504 (inactive); in [20], -0.205.
Take `CC(C)CON=C1C[C@@H](O)[C@@H](O)[C@@H]2[C@@H]3C(=O)N(C(C)(C)C)C(=O)[C@@H]3CC[C@@H]12`: the z-score is -0.502 in assay [1]; 1.07 in assay [2]; -0.337 in [3]; 0.086 in assay [4]; -0.289 in assay [5]; -0.0218 in assay [6]. Also, the z-score in assay [7] was 0.174 (inactive); in [8], -0.865; in assay [9] it was 0.342; in assay [10], -0.288 (inactive); in [11] it was -0.685; in assay [12], -0.322 (inactive). The z-score in [13] is 0.4 (inactive); in [15] it was 0.295 (inactive); in assay [16], -0.492 (inactive); in [17], 0.796 (inactive); in assay [18], -1.13 (inactive); in assay [19] it was -0.463. In addition, the values for the composite z-score in assay [14] and in [20] were -1.88 (inactive) and -0.277, respectively.
